Compound activity: PubChem BioAssay, several laboratories
A selection: hits, their analogues and other compounds. The true share with any hit is near 0.78%.
NCOA3 inh = SRC3 coactivator transcriptional activity inhibitors, primary screen, cell-based, luminescence; Nuclear receptor coactivator 3 (Homo sapiens), Q9Y6Q9; HEK293 GAL4-SRC3 luciferase reporter; inhibition, % at 3.6 µM; 360,000 compounds, 0.17% hits; AID 588352, 2011;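 active = inhibition above a per-campaign cutoff, the mean of all compounds plus 3 SD, cut at about 60% in these data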;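 also: higher means less SRC3-driven luciferase light from the GAL4 reporter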
EBV LMP1 NFkB = EBV LMP1-driven NF-kappaB luciferase reporter inhibitors, primary screen, cell-based, luminescence, single point. LMP1-induced NF-kappaB luciferase reporter cells. inhibition, % at 12.5 µM. 350,000 compounds, 0.69% hits. AID 504558, 2011; in the data active = inhibition above about 41%; inconclusive = no clear call, values can overlap the other calls
SRC1 inh = SRC1 coactivator transcriptional activity inhibitors, primary screen, cell-based, luminescence; Nuclear receptor coactivator 1 (Homo sapiens), Q15788; HEK293 GAL4-SRC1 luciferase reporter; inhibition, % at 3.6 µM; 360,000 compounds, 0.12% hits; AID 588354, 2011;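 active = inhibition above the campaign mean plus 3 SD, with each screening campaign given its own cutoff, cut at about 60% in these data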
NCOA2 inhibitor = inhibition of GAL4-SRC2 driven luciferase reporter, primary screen, SRC2 inhibitor project, cell-based, luminescence. 370,000 compounds, 0.17% hits. Nuclear receptor coactivator 2 (Homo sapiens), Q15596. HEK293 GAL4-SRC2 luciferase reporter. inhibition, % at 9 µM;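 active = inhibition above the mean inhibition of all tested compounds plus 3 SD, set per campaign, cut at about 52% in these data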
LRH-1 inv ag = LRH-1 (NR5A2) inverse agonists, primary screen, cell-based, luminescence, HEK293T, StAR-luciferase reporter. LRH-1 transfected, 24 h. 360,000 compounds, 0.13% hits. inhibition, % at 3.6 µM. AID 602396, 2012;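 active = inhibition above the mean inhibition of all tested compounds plus 3 SD, cut at about 73% in these data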
Target sequence (O00482 whole entry, looked up): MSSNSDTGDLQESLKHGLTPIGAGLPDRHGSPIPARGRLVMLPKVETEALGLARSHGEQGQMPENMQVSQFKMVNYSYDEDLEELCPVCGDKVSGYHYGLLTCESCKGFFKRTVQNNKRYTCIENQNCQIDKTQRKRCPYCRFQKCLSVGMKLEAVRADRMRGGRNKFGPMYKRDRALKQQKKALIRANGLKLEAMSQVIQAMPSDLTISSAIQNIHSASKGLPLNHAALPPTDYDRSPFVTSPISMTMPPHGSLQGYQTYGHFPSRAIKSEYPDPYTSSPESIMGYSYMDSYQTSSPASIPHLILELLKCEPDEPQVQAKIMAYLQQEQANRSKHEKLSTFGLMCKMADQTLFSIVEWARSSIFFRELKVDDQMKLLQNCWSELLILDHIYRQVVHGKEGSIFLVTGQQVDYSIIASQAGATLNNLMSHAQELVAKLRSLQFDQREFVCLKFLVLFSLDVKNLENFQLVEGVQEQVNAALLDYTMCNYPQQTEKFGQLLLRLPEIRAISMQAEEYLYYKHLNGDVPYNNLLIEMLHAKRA
Each line names hits and unclear results; the compound was inactive in the other large screens.

C(=N\Nc1nc2ccccc2[nH]1)/c1cccc2nccnc12	EBV LMP1 NFkB 47
O=C(N/N=C/c1ccc(N2CCOCC2)s1)c1ccc(O)cc1	none
CC1OC(CC(=O)O)CC2=C1C(=O)c1c(O)cccc1C2=O (configuration not stated)	NCOA3 inh 93, EBV LMP1 NFkB 88, SRC1 inh 70, NCOA2 inhibitor 96, LRH-1 inv ag 97
O=C1C=C(O)c2cccc(O)c2C1=O	none
COc1ccccc1NC(=O)c1c(Nc2ccccc2C)sc(C(=O)Nc2cccc(Cl)c2)c1N	EBV LMP1 NFkB 43
CCOC(=O)Cc1nc(N2CCN(C=O)CC2)c2c(C)c(C(=O)OCC)sc2n1	none (no result: NCOA3 inh, EBV LMP1 NFkB, SRC1 inh, LRH-1 inv ag)
O=C1Cc2c([nH]c3ccc([N+](=O)[O-])cc23)-c2ccccc2N1	NCOA3 inh 73
CCNC(=O)OCCC12CC3CC(CC(C3)C1)C2	none
CCOC(=O)c1cc(-c2ccccc2)n(CC(=O)Nc2cccc(OC)c2)c1C	EBV LMP1 NFkB 53.2
CCN(CC)C(=O)c1ccc(C(CCOC(=O)Oc2ccccc2)c2ccc(OC)cc2)cc1 (configuration not stated)	none (no result: NCOA3 inh, EBV LMP1 NFkB, SRC1 inh, LRH-1 inv ag)
CCOCCCNC(=O)CN1C(=O)/C(=C\c2ccc(C)cc2)Sc2ccccc21	EBV LMP1 NFkB 69
COc1cccc(CCNC(=O)CCc2nc(-c3ccccc3F)no2)c1	none (no result: NCOA3 inh, EBV LMP1 NFkB, SRC1 inh, LRH-1 inv ag)
O=C1CCCCC1Sc1nnc(-c2ccc3c(c2)OCO3)o1 (configuration not stated)	EBV LMP1 NFkB 56, NCOA2 inhibitor 57
NCCCCCc1nnc(SCc2ccccc2Cl)o1	NCOA2 inhibitor 59
COc1ccc(NC(=O)COC(=O)/C=C/c2ccc(OC)c(S(=O)(=O)N3CCOCC3)c2)cc1	EBV LMP1 NFkB 54
COC(=O)c1ccc2nc(Nc3nc4c(F)cc(F)cc4s3)sc2c1	NCOA2 inhibitor 53
CCCCCc1ccc(NC(=O)OCCN2C(=O)CCC23CCC(c2ccccc2)CC3)cc1 (configuration not stated)	none (no result: NCOA3 inh, EBV LMP1 NFkB, SRC1 inh, LRH-1 inv ag)
NNC(=O)c1ccc(N2CCc3ccccc32)c([N+](=O)[O-])c1	none
CCOC(=O)Cn1cc(CN2C(C(=O)OC)CN(Cc3ccc(OC)cc3)CCS2(=O)=O)nn1 (configuration not stated)	none (no result: NCOA3 inh, EBV LMP1 NFkB, SRC1 inh, LRH-1 inv ag)
O=C(CSc1nnc(-c2ccc(Cl)cc2)n1-c1ccccc1)Nc1ccc(Oc2ccccc2)cc1	none (no result: NCOA3 inh, EBV LMP1 NFkB, SRC1 inh, LRH-1 inv ag)
Cn1c(=O)c2cc(NC(=O)CCc3ccc(O)cc3)ccc2n1Cc1cccc(C(F)(F)F)c1	LRH-1 inv ag 73.7 (no result: EBV LMP1 NFkB)
COc1ccc(-c2nnc(SCC(=O)Nc3ccc4cn[nH]c4c3)n2Cc2ccco2)cc1	none (no result: NCOA3 inh, EBV LMP1 NFkB, SRC1 inh, LRH-1 inv ag)
Cc1cc(=O)[nH]c(N2CCOCC2)n1	none
O=S1(=O)c2ccc(Br)cc2OC[C@@H](Cc2ccccc2)N1Cc1cn(Cc2ccc(F)cc2)nn1	none (no result: NCOA3 inh, EBV LMP1 NFkB, SRC1 inh, LRH-1 inv ag)
O=C(NCCc1c[nH]c2ccccc12)c1ccc(Sc2ccccc2Cl)c([N+](=O)[O-])c1	none (no result: NCOA3 inh, EBV LMP1 NFkB, SRC1 inh, LRH-1 inv ag)
Clc1ccc(CSc2nnc(-c3ccc4c(c3)OCO4)o2)cc1	none
CCCS(=O)(=O)c1cnc(C2COc3ccccc3O2)nc1N (configuration not stated)	EBV LMP1 NFkB 71, NCOA2 inhibitor 69
COc1ccc(OCc2cccc(C(=O)O)c2)cc1	EBV LMP1 NFkB 86
O=C(OCCCN1CCC2(CCC(c3ccccc3)CC2)C1=O)c1ccccc1 (configuration not stated)	none (no result: NCOA3 inh, EBV LMP1 NFkB, SRC1 inh, LRH-1 inv ag)
Cn1nnnc1N=N/C(=N/Nc1ccccc1)c1ccccc1	NCOA3 inh 81, EBV LMP1 NFkB 60, SRC1 inh 76
CCOc1ccccc1O[C@H](c1ccccc1)[C@H]1CNCCO1	SRC1 inh 70
O=c1c(Cl)c(N2CCCCC2)cnn1-c1nc2ccccc2[nH]1	EBV LMP1 NFkB 78.3
Cc1cc(C(=O)N2CCN(c3ccccn3)CC2)no1	NCOA3 inh 89.2
O=C(c1cccc(F)c1)N(Cc1ccccn1)CC1CCCO1 (configuration not stated)	none (no result: NCOA3 inh, EBV LMP1 NFkB, SRC1 inh, LRH-1 inv ag)
C=CCn1c(O)c(N=NC(=S)Nc2ccccc2F)c2ccccc21	EBV LMP1 NFkB 60
O=c1[nH]c(Nc2nc3ccccc3o2)nc2c1CCCC2	EBV LMP1 NFkB 75
C=CCn1c(O)c(N=NC(=S)Nc2ccccc2F)c2cc(S(=O)(=O)N3CCOCC3)ccc21	EBV LMP1 NFkB 52
Cc1cc(N2CCOCC2)c2c(N)c(Br)cc(C)c2n1	EBV LMP1 NFkB 63
CCCC(CCC(=O)NC1CCCCC1)C(=O)O (configuration not stated)	none
